We go through 40 compounds from PubChem BioAssay (NCI).

About 83,000 compounds went through this panel and 20% of them were active in at least one assay; those are over-represented in the sample as a whole.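 Each cell line was grown in a 96-well plate and treated with one concentration of compound for 48 hours. Values below 10 were considered active.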 Values without a mark were called inactive. Calls of active or inactive are those of the source.

The test system of the first assay is OVCAR-4 ovarian. In words: NCI-60 one-dose screen, 48 h (100 = growth as untreated, 0 = no growth, -100 = all killed). The following applies: 10 µM unless noted.
Consider `CCOC(=O)c1c(C)c2c(n1Cc1ccccc1)CSCC2=O`, for which the growth was 11.8% [100 µM].
For `O=C(CN1CCN(c2cc3c(cc2F)c(=O)c(C(=O)O)cn3C2CC2)CC1)N/N=C/c1ccco1`, the growth is 105%.
With `Clc1ccc(-c2cc(-c3ccccc3)nc(NCCNc3ccnc4cc(Cl)ccc34)n2)cc1`, the growth is -69.4% (active).
The same measure, in the same setting: in the case of `N#C/C(=C\C=C\c1ccc(-c2cc(Cl)ccc2Cl)o1)c1nc2ccccc2s1` it was 98.9%.
`COc1cc(OC)c(C(=O)C(CN(C)C)CN(C)C)cc1OC`: the growth is 54.1%.
`CCn1cc(CNc2ccc(C(=O)Nc3cc4cc(OC)c(OC)cc4c(C)n3)cc2)cn1`: the growth was 46.5%.
Take `N#Cc1c(-c2ccccc2)nc(SCc2nnc(-c3ccc(Cl)cc3)o2)[nH]c1=O`: the growth was 106%.
As for `O=P(O)(O)OCC1OC(n2cnc3c(NCc4ccco4)ncnc32)C(O)C1O` (centres undefined), the growth is 15.7%.
For `CCN(CC)CCCN1C(=O)c2c(c(C)c3c(oc4ccc(O)cc43)c2C)C1=O`, the growth is -35.5% (active).
For the compound `O=[N+]([O-])c1ccc(-c2cn3nc(-c4c[nH]c5ccccc45)sc3n2)cc1`, the growth is 88%.
Take `Cc1nc2ccccc2c(/C=C/c2ccccc2)c1C(=O)/C=C/c1ccccc1`: the growth is 38.5%.
The same measure, in the same setting: in the case of `O=C1Nc2c(C(=O)O)cccc2/C1=N/c1n[nH]c(=S)s1` it was 87.9%.
With `CC(=O)Oc1ccc(OC(C)=O)c2ccccc12`, the growth was -96.4% (active).
Still for that read-out and setting: the result for `COC(=O)/C=C1/SC(=Nc2ccc([N+](=O)[O-])cc2)N(CCc2c[nH]c3ccc(O)cc23)C1=O` reads 45.1%; that for `[2H]C([2H])([2H])Oc1ccc(F)cc1/C=C/C(=O)/C=C(/C=C/c1cc(F)ccc1OC([2H])([2H])[2H])OB(F)F`, 74.7%; that for `Nc1c(C(=O)Nc2cccc(Cl)c2)sc2nc3c(cc12)CCCC3`, 90.9%.
Consider `NS(=O)(=O)c1ccc(C(=O)NN2C(=O)c3c(Br)c(Br)c(Br)c(Br)c3C2=O)cc1`, for which the growth was 104%.
In the case of `Cc1c(Cl)cccc1C(=O)Nc1nc2c(s1)CN(C(=O)c1ccc(C(F)(F)F)cc1)CC2`, the growth was 38.5%.
Still for that read-out and setting: in the case of `CCCCCN(CCCCC)CC(O)c1cc(C)c2ccc3cc(C(C)C)ccc3c2c1` (centres undefined) it was 19.4%; in that of `CCC1S/C(=N\N=C(\C)c2cc3cc(Cl)ccc3o2)N(c2ccccc2)C1=O` (centres undefined), 107%.
In the case of `CN1C(=O)/C(=C/c2ccc(C(=O)Nc3ncc(Cc4cccc(Cl)c4)s3)cc2)SC1=S`, the growth was 52.9%.
With `O=C(NCc1cccc(CNC(=O)Nc2nc3ccccc3[nH]2)c1)Nc1nc2ccccc2[nH]1`, the growth is -75.7% (active).
As to `COc1ccc(Cn2cc3c(c2-c2ccccc2)CCc2cnoc2-3)cc1`, the growth was 54.7%.
The same measure, in the same setting: in the case of `FC(F)(F)c1ccc(Cn2cc(CSc3nc4ccccc4s3)nn2)cc1` it was 94.8%; in that of `COc1cc(OC)c2sc(-c3ccc(-n4cncc4-c4cc(OC)c(OC)c(OC)c4)cc3)nc2c1`, 50.2%; in that of `C#CCn1cnc2cnc(Nc3cccc(NC(=O)C=C)c3)nc21`, 90.8% [6.25 µM].
Take `CC(=O)/C(=C/c1ccc([N+](=O)[O-])cc1)C(=O)c1ccccc1`: the growth was 93.7%.
Turning to `CCOC(=O)/C=C1\S/C(=N\Nc2cc(=O)[nH]c3ccccc23)N(c2ccccc2)C1=O`, the growth was 84.3%.
`Cc1ccc(/C=C/C(=O)c2ccc(-n3cc(CN4CCN(c5cc6c(cc5F)c(=O)c(C(=O)O)cn6C5CC5)CC4)nn3)cc2)cc1`: the growth was 94.8%.

Another assay concerns SK-OV-3 ovarian. The assay is described as above. The following applies: 10 µM unless noted.
As to `CC(=O)OC[C@]12CC[C@@H]([C@@H](C)c3nnc(-c4ccncc4)o3)[C@@H]1[C@H]1CC[C@@H]3[C@@]4(C)CC[C@H](OC(C)=O)C(C)(C)[C@@H]4CC[C@@]3(C)[C@]1(C)CC2`, the growth was 90.7%.
Same read-out and setting: the result for `CCN(CC)c1ccc(/C=N/NC(=O)Cc2ccc(Nc3ccnc(C(F)(F)F)c3)cc2)c(O)c1` reads 28%.
In the case of `Cc1cc2c(cc1C)N(C(=O)CCl)CC(=O)N2`, the growth was 68.9%.
As for `C#CC#CC#CC#CC#CC#CC#CC#CC[C@@H]1OC[C@@H](COC(=O)O[C@@H](C(=O)O[C@H]2C[C@@]3(O)[C@@H](OC(=O)c4ccccc4)[C@@H]4[C@]5(OC(C)=O)CO[C@@H]5C[C@H](O)[C@@]4(C)C(=O)[C@H](OC(C)=O)C(=C2C)C3(C)C)[C@@H](NC(=O)c2ccccc2)c2ccccc2)O1`, the growth is 98.6%.
On the same count and under the same terms, the result for `CCN1C(=O)N(CC)C2C1NN=c1s/c(=C\c3cnc(C)n3C)c(=O)n12` (centres undefined) reads 27.9%; that for `C/C=C(\C)C(=O)N[C@H]1C(O)C[C@]2(C)C3CC[C@@]4(C)C(CC[C@@H]4C(C)N(C)C)C3CCC2C1O` (some centres undefined), 87.7%.
Turning to `C#Cc1cccc(Nc2nc(C)nc3cc(NC(=O)CCl)ccc23)c1`, the growth is 8.47% (active).
As to `CSc1nn2c(-c3ccc4ccccc4c3)ccnc2c1C#N`, the growth was 12.8%.
Turning to `CCN(CC)CCCOc1ccc2ncnc(Nc3ccc(Oc4cccc(C(F)(F)F)c4)c(Cl)c3)c2c1`, the growth was 13.4%.
On the same count and under the same terms, the result for `O=C1/C(=C\c2ccccn2)c2ccccc2N1c1c(Cl)cccc1Cl` reads 27.4%; that for `CCOC(=O)c1c(C)c2c(n1Cc1ccccc1)CSCC2=O`, 19.8% [100 µM].
Take `O=C(CN1CCN(c2cc3c(cc2F)c(=O)c(C(=O)O)cn3C2CC2)CC1)N/N=C/c1ccco1`: the growth was 88.8%.
With `Clc1ccc(-c2cc(-c3ccccc3)nc(NCCNc3ccnc4cc(Cl)ccc34)n2)cc1`, the growth was 100%.
For `N#C/C(=C\C=C\c1ccc(-c2cc(Cl)ccc2Cl)o1)c1nc2ccccc2s1`, the growth was 76.8%.
On to `COc1cc(OC)c(C(=O)C(CN(C)C)CN(C)C)cc1OC`, for which the growth was 85.1%.
As to `CCn1cc(CNc2ccc(C(=O)Nc3cc4cc(OC)c(OC)cc4c(C)n3)cc2)cn1`, the growth was 56.8%.
On to `N#Cc1c(-c2ccccc2)nc(SCc2nnc(-c3ccc(Cl)cc3)o2)[nH]c1=O`, for which the growth is 55.4%.
As for `O=P(O)(O)OCC1OC(n2cnc3c(NCc4ccco4)ncnc32)C(O)C1O` (centres undefined), the growth was 1.95% (active).
For the compound `CCN(CC)CCCN1C(=O)c2c(c(C)c3c(oc4ccc(O)cc43)c2C)C1=O`, the growth is 109%.
`O=[N+]([O-])c1ccc(-c2cn3nc(-c4c[nH]c5ccccc45)sc3n2)cc1`: the growth was 88.3%.
On the same count and under the same terms, in the case of `Cc1nc2ccccc2c(/C=C/c2ccccc2)c1C(=O)/C=C/c1ccccc1` it was 68.1%.
With `O=C1Nc2c(C(=O)O)cccc2/C1=N/c1n[nH]c(=S)s1`, the growth was 85.7%.
The same measure, in the same setting: in the case of `CC(=O)Oc1ccc(OC(C)=O)c2ccccc12` it was 102%.
For `COC(=O)/C=C1/SC(=Nc2ccc([N+](=O)[O-])cc2)N(CCc2c[nH]c3ccc(O)cc23)C1=O`, the growth is 61.3%.
As for `[2H]C([2H])([2H])Oc1ccc(F)cc1/C=C/C(=O)/C=C(/C=C/c1cc(F)ccc1OC([2H])([2H])[2H])OB(F)F`, the growth was 107%.
On to `Nc1c(C(=O)Nc2cccc(Cl)c2)sc2nc3c(cc12)CCCC3`, for which the growth was 96.2%.
`NS(=O)(=O)c1ccc(C(=O)NN2C(=O)c3c(Br)c(Br)c(Br)c(Br)c3C2=O)cc1`: the growth is 116%.
The same measure, in the same setting: in the case of `Cc1c(Cl)cccc1C(=O)Nc1nc2c(s1)CN(C(=O)c1ccc(C(F)(F)F)cc1)CC2` it was 36.4%; in that of `CCCCCN(CCCCC)CC(O)c1cc(C)c2ccc3cc(C(C)C)ccc3c2c1` (centres undefined), 85.6%; in that of `CCC1S/C(=N\N=C(\C)c2cc3cc(Cl)ccc3o2)N(c2ccccc2)C1=O` (centres undefined), 108%.
Same read-out and setting: the result for `CN1C(=O)/C(=C/c2ccc(C(=O)Nc3ncc(Cc4cccc(Cl)c4)s3)cc2)SC1=S` reads 72.1%.
Turning to `O=C(NCc1cccc(CNC(=O)Nc2nc3ccccc3[nH]2)c1)Nc1nc2ccccc2[nH]1`, the growth is -19% (active).
Turning to `COc1ccc(Cn2cc3c(c2-c2ccccc2)CCc2cnoc2-3)cc1`, the growth was 21.9%.
Still for that read-out and setting: in the case of `Cc1ccc(CNc2c3ccccc3nc3ccccc23)cc1` it was 46.9%.
On the same count and under the same terms, the result for `FC(F)(F)c1ccc(Cn2cc(CSc3nc4ccccc4s3)nn2)cc1` reads 104%.
For the compound `COc1cc(OC)c2sc(-c3ccc(-n4cncc4-c4cc(OC)c(OC)c(OC)c4)cc3)nc2c1`, the growth was 88.8%.
Turning to `C#CCn1cnc2cnc(Nc3cccc(NC(=O)C=C)c3)nc21`, the growth is 52.4% [6.25 µM].
The same measure, in the same setting: in the case of `CC(=O)/C(=C/c1ccc([N+](=O)[O-])cc1)C(=O)c1ccccc1` it was 101%; in that of `CCOC(=O)/C=C1\S/C(=N\Nc2cc(=O)[nH]c3ccccc23)N(c2ccccc2)C1=O`, 101%; in that of `Cc1ccc(/C=C/C(=O)c2ccc(-n3cc(CN4CCN(c5cc6c(cc5F)c(=O)c(C(=O)O)cn6C5CC5)CC4)nn3)cc2)cc1`, 84.7%.
